Compound activity: PubChem, National Center for Advancing Translational Sciences (NCATS)
Anthrax LT inh = qHTS Assay for Anthrax Lethal Toxin Internalization; Cells, anthrax lethal toxin internalization, FRET ratio (460/530); Potency, µM (titrated, usually from 40 µM), for inactives: at the highest dose activity change, negative = inhibition, most hits filed as inhibitors; 70,000 compounds, 0.67% hits; also: % is scaled to controls: 0 for no effect and ±100 for the full control effect; nearly all actives have a fitted effect of over 50% in size
AmpC inh no det = Promiscuous and Specific Inhibitors of AmpC Beta-Lactamase (assay without detergent); AID 585, 2007; Potency, µM (titrated, usually from 28.7 µM), inactives show at the top dose activity change, negative = inhibition; AmpC nitrocefin hydrolysis, absorbance 480 nm, no detergent; 71,000 compounds, 1.8% hits; also: % of control where 0% means no effect
Target sequence (P00811 whole entry, looked up): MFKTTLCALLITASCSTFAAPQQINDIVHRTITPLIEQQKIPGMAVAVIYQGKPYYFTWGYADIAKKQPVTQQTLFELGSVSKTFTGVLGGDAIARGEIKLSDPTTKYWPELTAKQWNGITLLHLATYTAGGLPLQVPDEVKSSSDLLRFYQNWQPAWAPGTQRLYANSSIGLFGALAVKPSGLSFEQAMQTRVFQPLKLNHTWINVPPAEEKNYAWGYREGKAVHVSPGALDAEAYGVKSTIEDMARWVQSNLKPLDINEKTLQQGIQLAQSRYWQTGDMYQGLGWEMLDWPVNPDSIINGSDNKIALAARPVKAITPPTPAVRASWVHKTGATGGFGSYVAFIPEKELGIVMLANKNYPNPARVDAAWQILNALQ
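AmpC, 20 mM phosphate pH 7.0; 15 min cpd preinc, RT; start with nitrocefin (800 uM stock); A480 kinetic read, 20 s intervals, 4 min. No-enzyme wells = negative control.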
SmPrx2 inh = Schistosoma Mansoni Peroxiredoxins (Prx2); Schistosoma mansoni peroxiredoxin 2 (Prx2); Potency, µM; 65,000 compounds, 0.07% hits; S. mansoni Prx2 activity coupled to TGR/GSH (TGR is thioredoxin glutathione reductase), NADPH fluorescence loss, qHTS
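Enzyme mix: 100 uM NADPH, 25 nM TGR, 700 uM GSH, 50 nM Prx2 in 100 mM phosphate pH 7.4, 10 mM EDTA, 0.01% Tween-20. 15 min RT with compound; NADPH/GSH added, H2O2 starts reaction; NADPH fluorescence read 8 min.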
AmpC det inh = Promiscuous and Specific Inhibitors of AmpC Beta-Lactamase (assay with detergent). P00811. purified AmpC, nitrocefin hydrolysis with detergent. Potency, µM (titrated, usually from 28.7 µM), inactives show at the highest dose activity change, negative = inhibition. 71,000 compounds, 0.09% hits. AID 584, 2007; active = well fitted curve in the direction sought with a large enough effect; inconclusive = small, poorly fitted or top-dose-only effect; also: % is scaled to controls: 0 for no effect and ±100 for the full control effect
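E. coli AmpC (5.3 nM) in 20 mM phosphate pH 7.0 with 0.01% Triton X-100, preincubated 15 min RT with compound; nitrocefin (2 uL of 800 uM stock) hydrolysis followed by 480 nm absorbance every 20 s over 4 min.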
Starred values were filed as active, the others as inactive; ? = inconclusive; · = not tested or not shown; [ ] = another dose, or the depositor's remark. Only some compounds are listed: those with a hit (about 2.6% of all), similar ones and a draw of the others. Unless noted, calls follow the shape of the full dose curve. Potency is read from the fitted curve at half-maximal effect.

SMILES	Anthrax LT inh	AmpC inh no det	SmPrx2 inh	AmpC det inh
Cc1ccc(Cn2c(SCC(=O)Nc3cc(C)on3)nc3ccccc3c2=O)cc1	11.3%	12.6µM*[single pt active]	>57	-1.1%
O=Cc1ccc(C(=O)O)cc1	-6.4%	3.2%	·	6.5%
O=C(C1CCCN1S(=O)(=O)c1cccc2cccnc12)N1CCc2ccccc2C1 (stereo not given)	-9.4%	3.98µM*[single pt active]	>57	7.8%
O=c1ccn([C@@H]2O[C@@H](COP(=O)(O)OP(=O)(O)O)[C@H](O)[C@@H]2O)c(=O)[nH]1	-11.8%	-2.2%	>57	-4.0%
O=S(=O)(Nc1cccnc1)c1cccc2cccnc12	3.2%	-9.5%	>57	11.4%
Cc1cc(NC(=O)CSc2nc3ccccc3c(=O)n2Cc2ccccc2)no1	-8.6%	-19.9%	>57	-2.4%
CCCCN1C(=O)C(O)(CC(=O)c2ccco2)c2cc(Br)ccc21 (stereo not given)	?	2.51µM*[single pt active]	>57	11.9%
O=C(C1CCN(S(=O)(=O)c2cccc3cccnc23)CC1)N1CC=C(c2ccccc2)CC1	12.6µM*	34.2%	>57	2.2%
Cc1cc(C)c2c(=O)n(CC(=O)N3CCC(N4CCCCC4)CC3)sc2n1	3.16µM*	18.9%	>57	8.3%
O=C(CC1Oc2ccccc2NC1=O)NCCCN1CCCC1=O (stereo not given)	1.5%	3.98µM*[single pt active]	>57	16.1%
OCCN1CCN(C(c2cccs2)c2ccc3cccnc3c2O)CC1 (stereo not given)	?	12.6µM*	>57	-6.5%
CC(C)(C)c1cc(C(=O)/C=C/c2ccc(C(=O)O)cc2)cc(C(C)(C)C)c1	12.6µM*	·	·	·
COC(=O)c1ccccc1NC(=O)N1CCN(C/C=C/c2ccccc2)CC1	-10.1%	85.1%	>57	-4.0%
Nc1nc(-c2ccccc2)cc(-c2ccccc2O)n1	10.4%	6.1%	>57	8.6%
CC1CC(C)CN(CCCNC(=O)CC2Oc3ccccc3NC2=O)C1 (stereo not given)	-9.0%	3.98µM*[single pt active]	>57	11.4%
C[N+](C)(C)c1ncnc2c1ncn2[C@@H]1C[C@H](O)[C@@H](CO)O1	-7.5%[8 µM]	1.7%[5.75 µM]	>57	-1.9%[5.75 µM]
O=C(/C=C\c1ccc(O)c(O)c1)OCCc1ccccc1	?	-22.2%	>57	-1.1%
CCCCCC[C@@H]([C@H](C)O)n1cnc2c(N)ncnc21	-8.4%	20.4%	>57	-2.2%
CCCCN(C(=O)c1ccc(Cl)cc1)C1CC2CCC(C1)N2C (stereo not given)	?	3.98µM*[single pt active]	>57	12.1%
O=C(Nc1ccc(F)cc1F)N1CCN(C/C=C/c2ccccc2)CC1	-16.0%	3.98µM*[single pt active]	>57	10.8%
COc1ccc(Cc2nc(-c3cccs3)no2)cc1OC	-15.4%	3.98µM*[single pt active]	>57	5.6%
CC(C)CC(C(=O)Nc1oc(-c2ccco2)c(-c2ccco2)c1C#N)N1C(=O)c2ccccc2C1=O (stereo not given)	?	5.01µM*	>57	18.3%
CNC(=O)[C@@H]1O[C@@H](n2cnc3c(N)ncnc32)[C@@H](O)[C@H]1O	5.3%	7.2%	>57	-0.2%
O=C1[C@@H]2C=CC=CC2=NC(=S)N1CCN1CCC(=C(c2ccc(F)cc2)c2ccc(F)cc2)CC1	15.5%	6.31µM*	>57	-4.3%
c1ccc(CN2CCC3(CC2)SSC2(CCN(Cc4ccccc4)CC2)SS3)cc1	-13.4%[8 µM]	12.6%[5.75 µM]	>11.4	-2.9%[5.75 µM]
SMILES	Anthrax LT inh	AmpC inh no det	SmPrx2 inh	AmpC det inh
c1ccc(-c2ccc(-c3ccc(C4=NCCN4)cc3)o2)cc1	?	-3.8%[5.75 µM]	>57	-7.9%[5.75 µM]
O=C(CSc1nc2c(cnn2-c2ccccc2)c(=O)[nH]1)c1ccc(Cl)cc1	2.1%	7.94µM*	>57	-1.0%
C[N+](C)(C)CCN(Cc1cccs1)c1ccccn1	-10.3%[8 µM]	-2.8%[5.75 µM]	>57	-1.8%[5.75 µM]
O=C1OC(NC(=O)c2ccccc2)C(n2cc(CO)nn2)=C1Cl (stereo not given)	12.6µM*	-7.7%	>57	-3.9%
COC(=O)[C@@H](NC(=O)c1cc(-c2ccccc2)nc2ccccc12)c1ccccc1	·	35.9%	>57	-2.9%
C/C=C/C=C/C=O	9.7%	-5.3%	·	5.1%
CC(C)CN(CCCNC(=O)CC1Oc2ccccc2NC1=O)CC(C)C (stereo not given)	-2.7%	-9.8%	>57	-6.5%
O=C1Nc2ccccc2OC1CC(=O)N1CCOCC1 (stereo not given)	-5.1%	3.16µM*[single pt active]	>57	13.6%
CCSC1(SCC)N=C(N)C2(C#N)C(c3ccccc3)NC3=C(CCC3)C12C#N (stereo not given)	?	7.9%	>57	-3.4%
C[C@@H](COc1ccc(/C=C\c2ccccc2)cc1)[N+](C)(C)C	?	55.3%	>57	17.3%
O=CN1CCN(C[C@H](O)CN2CCCCC2)CC1	-4.5%[8 µM]	-5.5%[5.75 µM]	>57	3.6%[5.75 µM]
C#CCN[C@@H](C)Cc1ccccc1	-16.0%	3.2%	>57	-0.9%
N#CC(=C1CCCC1)c1nc(-c2ccccc2O)cs1	-20.5%	6.31µM*	>57	2.1%
COc1ccccc1NC(=O)N1CCN(c2ccc3nncn3n2)CC1	6.3%	3.98µM*[single pt active]	>57	15.0%
CCSC1(SCC)N=C(N)C2(C#N)C(c3ccc(OC)c(OC)c3OC)C12C#N (stereo not given)	10µM*	38.7%	>57	-3.8%
CC(C)CC(C(=O)Nc1ccc2c(c1)OCCO2)N1C(=O)c2ccccc2C1=O (stereo not given)	-14.4%	22.2%	>57	2.2%
O=S(=O)(O)/C(=C\c1ccccc1)c1ccccc1 (tested in a mixture with another compound)	1.2%[8 µM]	9.3%[5.75 µM]	>57	-4.3%[5.75 µM]
CC(C)N(CCCNC(=O)CC1Oc2ccccc2NC1=O)Cc1ccccc1 (stereo not given)	-14.0%	3.98µM*[single pt active]	>57	12.2%
O=C(Nc1cnc2ccccc2c1)c1cccnc1	-5.7%	3.98µM*[single pt active]	>57	10.4%
COc1cc2c(=O)n(CC3CCCO3)c(=O)n(CC(=O)Nc3ccc(F)cc3F)c2cc1OC (stereo not given)	9.7%	3.98µM*[single pt active]	>57	15.7%
O=C(C1CCCN1S(=O)(=O)c1cccc2cccnc12)N1CCc2ccccc21 (stereo not given)	6.0%	39.0%	>57	8.7%
Nc1ncnc2c1ncn2[C@@H]1O[C@@H](C(=O)NC2CC2)[C@H](O)[C@@H]1O	9.7%	-6.0%	>57	0.5%
CC(C)CCC[C@@H](C)[C@@H]1CC[C@@H]2[C@H]3CC[C@H]4C[C@@H](N)CC[C@@]4(C)[C@@H]3CC[C@]21C	-15.0%[8 µM]	-0.6%[5.75 µM]	>57	-2.5%[5.75 µM]
O=C(C1CCN(S(=O)(=O)c2cccc3cccnc23)CC1)N1CCCC1	21.4%	-2.5%	>57	4.3%
COc1cc(C(=O)N(CCc2ccccc2)C2CC3CCC(C2)N3C)cc(OC)c1OC (stereo not given)	-13.2%	-9.8%	>57	-4.0%
Cl.Cl.Cl.Cl.Cl.Cl.N.N.N.N.NNNNN.NNNNN.O.O.[Ru].[Ru].[Ru]	-5.6%	5.01µM*	>57	-6.8%
C=C(C)C1CC=C(C)C(OC(C)=O)C1 (stereo not given)	-2.8%	-0.7%	·	10.2%
